GPR151 activ = activates the human receptor GPR151. Q8TDV0. PathHunter beta-arrestin GPR151 cells, luminescence. activation, % at 11.2 µM. 1% of 650,000 active. AID 1508602; in the data active = activation above about 4.9%
Target sequence (Q8TDV0 whole entry, looked up): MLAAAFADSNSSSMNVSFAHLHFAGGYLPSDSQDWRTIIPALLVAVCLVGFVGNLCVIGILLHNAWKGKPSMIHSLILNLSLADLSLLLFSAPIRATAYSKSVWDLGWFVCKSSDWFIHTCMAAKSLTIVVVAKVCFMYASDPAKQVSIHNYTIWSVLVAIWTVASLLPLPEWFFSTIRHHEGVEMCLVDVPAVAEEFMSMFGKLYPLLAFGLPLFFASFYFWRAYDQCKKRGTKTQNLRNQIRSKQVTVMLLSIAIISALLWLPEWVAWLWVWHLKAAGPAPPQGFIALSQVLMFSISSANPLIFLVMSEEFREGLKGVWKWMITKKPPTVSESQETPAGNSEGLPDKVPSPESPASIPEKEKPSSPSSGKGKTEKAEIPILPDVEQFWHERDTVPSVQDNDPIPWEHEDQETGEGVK
FBW7 act = human FBW7 E3 ligase activation, primary screen. 0.13% of 650,000 active. Q969H0. AlphaScreen FBW7–phospho-cyclin E peptide binding, activator screen. AID 1259310. normalized activity (activation), % at 26.1 µM; in the data active = normalized activity above about 1.9%;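 note: purified mutant Fbw7 with reduced substrate affinity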
MITF primary = blocks human microphthalmia-associated transcription factor; 0.91% of 650,000 active; AID 1259374; inhibition, % at 2.6 µM; AlphaScreen MITF homodimerization, bead proximity signal; O75030; in the data active = inhibition above about 50%
TEAD-YAP inh = TEAD-YAP interaction inhibition; HEK-TIYL cells, TEAD-Gal4/YAP UAS-luciferase luminescence; inhibition, % at 9.12 µM; 1.4% of 640,000 active; AID 1259422; in the data active = inhibition above about 32%
MITF confirm = human MITF inhibition, confirmation; AID 1259372; 16% of 4,700 active; inhibition, % at 2.6 µM; shares compounds with MITF primary; AlphaScreen MITF homodimerization, biotin/His-MITF beads;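 active = inhibition above a cutoff derived from the DMSO control wells, cut at about 28% in these data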;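 note: inhibitors lower the bead chemiluminescence by keeping MITF from dimerizing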
AS interf DR = AlphaScreen optical interference, dose response counter-screen; shares compounds with MITF primary; AlphaScreen optical interference counterscreen, cell-free; IC50, µM; 6% of 480 active; call rule not given here
AlphaScreen intf2 = optically interferes with AlphaScreen signal; shares compounds with MITF primary; LysRS AlphaScreen counterscreen, signal interference, triplicate; inhibition, % at 2.6 µM; 7.6% of 4,700 active; AID 1259376;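 active = inhibition above a cutoff derived from the DMSO control wells, cut at about 30% in these data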
Each line names hits and unclear results; the compound was inactive in the other large screens (follow-up assays come after a bar, where shown). An excerpt weighted towards active compounds, which were near 3.5% of everything screened.

O=C(/C=C/c1ccco1)C1=C(O)C(=O)N(CCCN2CCOCC2)C1c1ccco1 (configuration not stated)	MITF primary 79 | MITF confirm 60 | AS interf DR inactive | AlphaScreen intf2 inactive
O=C(c1ccco1)N1CCN(Cc2ccncc2)CC1	MITF primary 82 | MITF confirm inactive | AlphaScreen intf2 inactive
CC(=O)NC(c1ccc(C)cc1)c1cc(Cl)c2cccnc2c1O (configuration not stated)	none
Cc1nn(C)c(C)c1-c1nc(NCCN(C(C)C)C(C)C)c2ncn(CCN3CCCC3=O)c2n1	none
COCCOC(=O)c1[nH]c2c(c1C)C(=O)C(C(=O)OC)C(C)C2 (configuration not stated)	none
CCOc1ccc(CN2CCN(S(C)(=O)=O)CC2)cc1	MITF primary 66 | MITF confirm inactive | AlphaScreen intf2 inactive
CCc1ccc(NC(=O)C2CC=CCC2C(=O)O)cc1 (configuration not stated)	MITF primary 83 | MITF confirm inactive | AlphaScreen intf2 inactive
Cc1ccc(-n2nc3c(c2NC(=O)CCc2ccccc2)CSC3)cc1	none
CN1CCN(C(=O)c2ccc(-c3nc(Nc4ccccc4)c4ncn(C5CCCCC5)c4n3)cc2)CC1	MITF primary 75 | MITF confirm 41 | AS interf DR inactive | AlphaScreen intf2 inactive
COc1ccc2c(c1)-c1nc(/N=C\c3ccc(C)o3)sc1CC2	none
CCOC(=O)C1=C(C)NC(SCC(N)=O)=C(C#N)C1c1cccs1 (configuration not stated)	none
COc1ccc(Br)cc1CN1CCN(Cc2cccnc2)CC1	MITF primary 59 | MITF confirm inactive | AlphaScreen intf2 inactive
CCOC(=O)C1=C(c2ccccc2)N=c2s/c(=C\c3ccc4c(c3)OCO4)c(=O)n2C1c1c(OC)ccc2ccccc12 (configuration not stated)	none
O=[N+]([O-])c1ccccc1CN1CCN(CCOCCO)CC1	MITF primary 62 | MITF confirm inactive | AlphaScreen intf2 inactive
CC(NC(=O)C1(c2ccc(Cl)cc2)CC1)c1nc(-c2cccnc2)n[nH]1 (configuration not stated)	none
CCOC(=O)C1=C(C)N=c2s/c(=C/c3ccc(OC(=O)c4ccco4)cc3)c(=O)n2C1c1ccccc1 (configuration not stated)	none
CCOC(=O)N1CCN(c2ncnc3c2cnn3-c2ccccc2)CC1	none
O=S(=O)(NCC(c1cccs1)S(=O)(=O)c1ccc(Cl)cc1)c1cccs1 (configuration not stated)	MITF primary 73 | MITF confirm inactive | AlphaScreen intf2 inactive
COc1cc(CN2CCN(CCO)CC2)cc([N+](=O)[O-])c1O	MITF primary 75 | MITF confirm inactive | AlphaScreen intf2 inactive
O=C1N[C@@H](Cc2c[nH]c3ccccc23)C(=O)N2CCN(C(=O)NC3CCCCC3)C[C@H]12	MITF primary 76 | MITF confirm 72 | AS interf DR inactive | AlphaScreen intf2 inactive
NNc1nc(NN)nc(Nc2cccc3ccccc23)n1	MITF primary 51 | MITF confirm 54 | AlphaScreen intf2 63
Cc1cncc2cccc(NC3CCN(C(=O)[C@H](C)O)C3)c12 (some centres not stated)	none
O=C(O)c1cc([N+](=O)[O-])cc2c1-c1c(cc([N+](=O)[O-])cc1[N+](=O)[O-])/C2=C/c1ccco1	MITF primary 62 | MITF confirm 68 | AS interf DR inactive | AlphaScreen intf2 inactive
Cc1ccccc1-c1nn2c(Cn3cnc4ccccc43)nnc2s1	none
O=C1CSC(c2ccccc2C(F)(F)F)N1c1ccc(F)c(Cl)c1 (configuration not stated)	none
COc1ccc(CCNc2nc(NCCN3CCOCC3)nc3c2ncn3-c2ccsc2)cc1	none
COc1cc(C(=O)Nc2ccc(O)cc2)cc(OC)c1OC	none
C/C=C/c1ccc(OCCCNC2CCCC2)c(OC)c1	MITF primary 51 | MITF confirm inactive | AlphaScreen intf2 inactive
O=C1CC(NCCCCO)C(=O)N1c1ccc(Br)cc1 (configuration not stated)	none
O=C1NC(=O)C(=Cc2ccc(OS(=O)(=O)c3ccc(Cl)cc3)cc2)C(=O)N1	none
COc1ccc(C(=O)n2nc(-c3ccco3)nc2N)cc1	MITF primary 80 | MITF confirm 78 | AlphaScreen intf2 49
O=P(OCCN1CCOCC1)(c1ccccc1)c1ccccc1	MITF primary 57 | MITF confirm inactive | AlphaScreen intf2 inactive
CCCCN(C)CCCNC(=O)CSCc1ccccc1Cl	MITF primary 76 | MITF confirm inactive | AlphaScreen intf2 inactive
O=C(COc1ccc(Cl)cc1)Nc1ccc(NC(=O)c2ccco2)cc1	none
Cc1cc(C)c(C)c(S(=O)(=O)N2CCN(c3cccc(C(F)(F)F)c3)CC2)c1C	MITF primary 63 | MITF confirm inactive | AlphaScreen intf2 inactive
O=C(CNc1ccc(Cl)cc1)N/N=C/c1cc(Cl)ccc1O	none
CC(C)OCCCNCc1cc2ccccc2nc1Cl	MITF primary 56 | MITF confirm inactive | AlphaScreen intf2 inactive

Source: PubChem (The Scripps Research Institute Molecular Screening Center)
